Source: PubChem BioAssay (National Center for Advancing Translational Sciences (NCATS))
VACV mCherry inh: inhibitors of vaccinia virus infection (mCherry reporter signal); Vaccinia virus mCherry reporter infection, fluorescence; Potency, µM (titrated, usually from 36.5 µM), hits mostly inhibitors; 0.63% of 310,000 active; AID 720579; calls by dose curve; tested in A549 cells; note: nearly all actives have a fitted effect of over 35% in size
VACV Venus inh: vaccinia inhibition (Venus reporter). Potency, µM (top dose mostly 36.5 µM), most hits filed as inhibitors. 0.46% of 330,000 active. Vaccinia virus Venus reporter expression, fluorescence; calls by dose curve; tested in A549 cells; note: nearly all actives have a fitted effect of over 30% in size
FMDV inh: antivirals against foot and mouth disease virus; FMDV antiviral cell-based qHTS; Potency, µM (top dose mostly 57.9 µM), usual class: inhibitors; 1.2% of 410,000 active; AID 1159524; calls by dose curve; tested in HEK293T cells; note: read-out not given here; nearly all actives have a fitted effect of over 45% in size
HCMV inh: human cytomegalovirus inhibition; HFF cells, HCMV-luciferase reporter, 72 h; hits give low values; activity change, negative = inhibition, % at 57.5 µM; 4.5% of 410,000 active; AID 1259415; in the data active = activity change below about -60%; inconclusive = no clear call, values can overlap the other calls; inactive = above about -39%
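After 16 h attachment at 37C, HFF cells received test compound and HCMV-luciferase (1 PFU/cell); reporter luminescence read 72 h later, data normalized against buffer-only and known inhibitor Salinomycin.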
HCV inhibitor: blocks hepatitis C virus | Huh7.5.1 HCVcc-Cre infection, luciferase reporter, 44 h | Potency, µM (highest dose often 41.8 µM), most hits filed as inhibitors | 3.4% of 340,000 active | AID 651820; active = well fitted inhibition curve with a large enough effect; inconclusive = small, poorly fitted or top-dose-only effect, or another doubt; inactive = no such curve, though single readings can be large or run the other way
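Reporter virus HCVcc-Cre (~0.5 moi) infects cells exposed to compound; seeding density 1,000 cells/well with 4 h settling beforehand. Luminescence, 15 sec read, taken 44 h post-infection following a 15 min RT substrate incubation.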
A number is an active result; . = inactive; ? = inconclusive; / = not tested or not shown; ! = not active in a repeat; [ ] = another dose, or the depositor's remark. This is a sample that favours compounds with a hit; in the whole collection about 7.3% have one here.

SMILES | VACV mCherry inh | VACV Venus inh | FMDV inh | HCMV inh | HCV inhibitor
O=C(c1cc2cc(F)ccc2[nH]1)N(Cc1cccnc1)CC1CCCN(C2CCCCC2)C1 (stereo not drawn) | / | / | . | . | ?
C/C(=N\Nc1nncc2ccccc12)c1cccc(OC(F)F)c1 | ? | . | . | . | ?
CCOC(=O)c1c(C2CC2)csc1NC(=O)COC(=O)c1ccc[n+]([O-])c1 | . | . | . | . | ?
CN(c1ccccc1)S(=O)(=O)c1cccc(NC(=O)c2nn(C)c(=O)c3ccccc23)c1 | / | / | ? | . | 4.5µM
O=C1NCCOC(=O)[C@@H](Cc2ccc(F)cc2)CC/C=C/C[C@@H]1CC(=O)N(CCO)Cc1ccccc1 | . | . | . | -63 | .
CCCCN1CC(C)(C)Oc2cccc(F)c2S1(=O)=O | . | . | . | . | .
O=C(/C=C/c1ccc(O)c([N+](=O)[O-])c1)c1ccc2ccccc2c1 | . | . | . | ? | .
O=c1c(-c2ccccc2)nc2cnc(N3CCOCC3)nc2n1CCc1ccccc1 | / | / | . | / | /
CCOc1cc(CNCCSc2nnnn2C)cc(Br)c1OCc1ccccc1F | . | . | / | . | ?
Cc1noc(C)c1S(=O)(=O)N1CCC(C(=O)N2CCN(c3ccccc3)CC2)CC1 | . | . | . | . | /
Cc1ccccc1OCC(=O)Nc1ccc2nc(SCC(=O)N3CCOCC3)sc2c1 | . | . | 28.2µM | -78.2 | /
COc1ccc(OCC(=O)c2c[nH]c3ccccc23)cc1 | . | . | . | . | .
O=C(CCl)N1CCN(S(=O)(=O)c2ccc3c(c2)CCC3)CC1 | / | / | 20µM | -79.9 | 14.1µM
CCc1ccc(NC(=O)CSc2nc3ccccc3c(=O)n2CCCC(=O)N2CCCC2)cc1 | / | / | . | -66 | ?
C/C(=N\Nc1cc(-c2ccccc2)nc(-c2ccccc2)n1)c1ccc(O)c(C)c1 | . | ? | . | -64.2 | 3.55µM
COc1ccccc1-c1nnc(NC(=O)c2ccccc2F)o1 | ? | . | . | . | .
C=C1C(=O)[C@@]23[C@H](O)C[C@@H]4C(C)(C)CC[C@H](O)[C@]4(C)[C@@H]2C[C@H](O)[C@@H]1[C@H]3O | ? | 4.5µM | ? | -76 | .
CCOc1ccc(C(=O)c2cn(CC(=O)Nc3ccc(C)c(Cl)c3)c3ccc(OCC)cc3c2=O)cc1 | . | . | . | . | /
COc1cccc(/C=N/n2c(C)nc3ccccc32)c1OC | / | / | . | . | 8.9µM
O=C(COC(=O)c1c2c(nc3ccccc13)/C(=C\c1ccco1)CC2)NC1CCCC1 | . | . | . | . | ?
Cc1noc(C)c1C(=O)N1CCC[C@@]2(CCN(c3ccccn3)C2)C1 | / | / | . | / | /
COc1ccc(OC)c(/C=C/c2cc3ccccc3cn2)c1 | ? | . | / | / | /
N#C/C(=C\c1ccc([N+](=O)[O-])o1)c1nc2ccccc2[nH]1 | / | / | 25.1µM | -93.7 | ?
Cc1ccc(-n2nc(C)c(NC(=O)CCl)c2C)cc1 | ? | ? | . | -100.6 | ?
COc1ccccc1C(=O)NNC(=O)CCCN1C(=O)/C(=C/c2cccs2)SC1=S | . | . | . | -68 | .
SMILES | VACV mCherry inh | VACV Venus inh | FMDV inh | HCMV inh | HCV inhibitor
CS(=O)(=O)c1cnc(-c2cccnc2)nc1N | . | . | . | -91.1 | .
Cc1ccc2[nH]c(=O)c(CN(CCCO)Cc3nnnn3Cc3ccccc3)cc2c1 | . | . | / | / | /
CCC(=O)OC(Cc1ccccc1)(c1ccccc1)[C@H](C)CN(C)C (stereo partly drawn) | . | . | . | ? | ?
Cc1nn(Cc2c(F)c(F)c(F)c(F)c2F)c(C)c1NC(=O)c1ccc(COc2ccc(Cl)cc2Cl)o1 | ? | ? | . | -81.3 | 7.08µM
c1ccc(-c2nc3c([nH]2)CCc2nonc2-3)cc1 | . | . | . | . | .
CC(C)(C)n1nnnc1C(c1cccnc1)N(Cc1ccccc1)Cc1cccs1 (stereo not drawn) | . | . | . | -85 | ?
COc1ccc2oc(C(=O)OCC(=O)N3C(C)CCCC3C)c(C)c2c1 (stereo not drawn) | . | . | . | . | .
COc1ccc(-c2nc3cc(C(C)C)ccc3o2)cc1NC(=O)COc1ccc(C)cc1C | . | . | . | . | /
CCCCN1C(C(=O)c2ccccc2)=C(OC(C)=O)c2ccccc2S1(=O)=O | . | ? | ? | -108 | /
Cc1cc(C)n(CC(=O)N2CCC(n3c(C(C)C)nc4cccnc43)CC2)n1 | . | . | . | / | /
CCOc1ccc(S(=O)(=O)N2CCN(C(=O)c3ccc(-n4cncn4)c([N+](=O)[O-])c3)CC2)cc1 | . | . | . | . | 11.2µM
Cc1ccc2nc(/C(C#N)=C\c3cc(C)n(-c4cccc([N+](=O)[O-])c4)c3C)[nH]c2c1 | / | / | . | . | 2.24µM
CCOC(=O)N/N=C\c1ccccc1OC/C=C/c1ccccc1 | / | / | . | . | ?
CCN(CC)CCSc1nnc2c3cc(C)ccc3n(Cc3ccccc3)c2n1 | .[7.34 µM] | .[7.34 µM] | . | -85 | 13µM
Cc1cccc(-c2nc(SCC(=O)N(C)c3ccccc3)c3c(=O)n(C)c(=O)n(C)c3n2)c1 | . | . | . | . | /
Clc1ccc2c(c1)c1cc(Cl)ccc1n2CN1CCOCC1 | ? | ? | . | ? | 22.4µM
Cc1cccc(N2CCN(C(=O)CC(NC(=O)c3ccccc3)c3ccccc3)CC2C)c1 (stereo not drawn) | . | . | ? | -66 | .
Cc1ccc(C(=O)Nc2ccccc2C(=O)N2CCOCC2)cc1[N+](=O)[O-] | . | . | . | . | .
CC(=O)Nc1ccc(CN2CCn3c(nnc3C(=O)NCC3CC3)C2)cc1 | / | / | / | . | /
O=C(NCc1cccs1)c1ccc(Cn2c(SCc3cccc(F)c3)nc3cccnc32)cc1 | . | . | . | -70 | /
Cc1ccccc1-c1nc(CS(=O)(=O)CC(=O)NC2CCCCC2C)c(C)o1 (stereo not drawn) | . | . | . | . | ?
O=C(c1ccc(S(=O)(=O)Cc2ccccc2Cl)c([N+](=O)[O-])c1)N1CCOCC1 | ? | ? | ? | -69 | .
CCN(CC)S(=O)(=O)c1cc(NC(=O)C2CCN(c3ncnc4sc(C)c(C)c34)CC2)ccc1Cl | ? | ? | 8.9µM | -82 | 6.3µM
Cc1cnc(NC(=O)C(C)(C)n2cc(-c3ccc4c(c3)OCCO4)cn2)s1 | / | / | / | . | /
C[C@]12C[C@H](O)CC(CO)(CO)C1[C@H](O)C[C@@]13CC4[C@@H](CC12)[C@@]4(C)C3 (stereo partly drawn) | / | / | . | / | /
SMILES | VACV mCherry inh | VACV Venus inh | FMDV inh | HCMV inh | HCV inhibitor
O=C(NCCc1ccccc1Cl)c1ccc2c(=O)n(-c3ccccc3)c(=O)[nH]c2c1 | . | . | ? | ? | /
CC(=O)COc1ccc2c3c(c(=O)oc2c1C)CCCCC3 | . | ? | . | ? | 11µM
NC1=C(Cl)C(=O)c2ccccc2C1=O | ? | ? | ? | . | 8.9µM
NC(c1ccccc1)c1csc(NC(=O)Nc2cccc(Cl)c2)n1 (stereo not drawn) | . | 10µM | . | . | /
O=C(O)[C@H]1CN[C@H](C(=O)O)C1 | / | / | . | / | /
CCN1CCN(C2=C(NS(=O)(=O)c3ccc(Br)cc3)C(=O)c3ccccc3C2=O)CC1 | / | / | . | -112 | ?
O=C(c1cc(F)c(F)cc1Cl)N1CCN(c2ncccn2)CC1 | / | / | . | . | .
CCCN(CC(=O)Nc1ccccc1OC)C(=O)c1nc2nc(C)ccn2n1 | . | . | . | . | .
CC1CCN(CCCCOc2cccc(Br)c2)CC1 | . | . | . | . | ?
